According to PubChem BioAssay AID1159580 (chemical genetic matrix, 2015):
Values joined by “and” are separate entries in the source; they are usually repeats but may differ in a detail not shown here. Equal entries are not always repeated. Screen size: about 5,500 compounds; about 2,000 (36%) were called active. About 18% were inconclusive and are not listed. Rule as the data show it: active = normalized growth mostly below about 0.91 (no sharp cut-off); inconclusive = no clear call, values can overlap the other calls; inactive = mostly above about 0.92. This is one part of the list.

Experiment: chemical genetic growth profiling, strain panel (AID 1159580);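 also: tested at 20 µM; growth read once vehicle control cultures reached saturation at 30 °C; 1 = growth at the plate median or of vehicle wells; lower values mean less growth of the strain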
Conditions: growth OD

Measured: normalized growth

Cc1cc(C(C)(C)C)cc(C)c1CC1=NCCN1
inactive: S. cerevisiae deletion strains, locus YJR075W, strain HOC1, active compounds read low 1.02 | S. cerevisiae deletion strains, locus YKL009W, strain mrt4, active compounds read low 1.03 | S. cerevisiae deletion strains, locus YKL068W, active compounds read low 1 | S. cerevisiae deletion strains, locus YKL085W, strain MDH1 (second series), active compounds read low 1.02 | S. cerevisiae deletion strains, locus YKL085W, strain MDH1, active compounds read low 1.02 | S. cerevisiae deletion strains, locus YKL160W, strain elf1, active compounds read low 1.01 | S. cerevisiae deletion strains, locus YKL190W, strain CNB1, active compounds read low 1.02 | S. cerevisiae deletion strains, locus YKR001C, strain vps1, active compounds read low 0.99 | S. cerevisiae deletion strains, locus YKR026C, strain gcn3, active compounds read low 1.01 | S. cerevisiae deletion strains, locus YKR091W, strain srl3, active compounds read low 0.996 | S. cerevisiae deletion strains, locus YLL001W, strain dnm1, active compounds read low 1.03 | S. cerevisiae deletion strains, locus YLL026W, active compounds read low 0.995 | S. cerevisiae deletion strains, locus YLL041C, strain sdh2, active compounds read low 1 | S. cerevisiae deletion strains, locus YLR027C, strain aat2, active compounds read low 1.01 | S. cerevisiae deletion strains, locus YLR039C, strain RIC1, active compounds read low 0.992 | S. cerevisiae deletion strains, locus YLR058C, strain SHM2, active compounds read low 1.02 | S. cerevisiae deletion strains, locus YLR102C, strain apc9, active compounds read low 0.996 | S. cerevisiae deletion strains, locus YLR113W, strain HOG1, active compounds read low 0.997 | S. cerevisiae deletion strains, locus YLR221C, strain rsa3, active compounds read low 0.969 | S. cerevisiae deletion strains, locus YLR258W, strain gsy2, active compounds read low 1 | S. cerevisiae deletion strains, locus YLR262C, strain YPT6 (second series), active compounds read low 1.03 | S. cerevisiae deletion strains, locus YLR262C, strain YPT6, active compounds read low 1.06 | S. cerevisiae deletion strains, locus YLR268W, strain sec22, active compounds read low 0.983 | S. cerevisiae deletion strains, locus YLR320W, strain mms22, active compounds read low 0.99 | S. cerevisiae deletion strains, locus YLR330W, strain CHS5, active compounds read low 1.01 | S. cerevisiae deletion strains, locus YLR342W, strain FKS1 (second series), active compounds read low 0.99 | S. cerevisiae deletion strains, locus YLR342W, strain FKS1, active compounds read low 1 | S. cerevisiae deletion strains, locus YLR357W, strain rsc2, active compounds read low 1 | S. cerevisiae deletion strains, locus YLR370C, strain arc18, active compounds read low 1.01 | S. cerevisiae deletion strains, locus YLR371W, strain rom2, active compounds read low 1 | S. cerevisiae deletion strains, locus YLR384C, strain iki3, active compounds read low 1 | S. cerevisiae deletion strains, locus YLR418C, strain cdc73, active compounds read low 0.995 | S. cerevisiae deletion strains, locus YML016C, strain PPZ1, active compounds read low 1.01 | S. cerevisiae deletion strains, locus YML032C, strain rad52, active compounds read low 0.994 | S. cerevisiae deletion strains, locus YML120C, strain ndi1, active compounds read low 1.01 | S. cerevisiae deletion strains, locus YML124C, strain tub3, active compounds read low 0.996 | S. cerevisiae deletion strains, locus YMR058W, strain fet3, active compounds read low 1.01 | S. cerevisiae deletion strains, locus YMR078C, strain ctf18, active compounds read low 0.991 | S. cerevisiae deletion strains, locus YMR125W, strain sto1, active compounds read low 0.981 | S. cerevisiae deletion strains, locus YMR129W, active compounds read low 1 | S. cerevisiae deletion strains, locus YMR205C, strain PFK2, active compounds read low 1.02 | S. cerevisiae deletion strains, locus YMR223W, strain ubp8, active compounds read low 1 | S. cerevisiae deletion strains, locus YMR231W, strain pep5, active compounds read low 1 | S. cerevisiae deletion strains, locus YMR263W, strain SAP30, active compounds read low 1.02 | S. cerevisiae deletion strains, locus YMR307W, strain GAS1, active compounds read low 1.02 and 0.994 | S. cerevisiae deletion strains, locus YNL067W, strain RPL9B, active compounds read low 1.02 | S. cerevisiae deletion strains, locus YNL071W, strain lat1, active compounds read low 0.998 | S. cerevisiae deletion strains, locus YNL128W, strain TEP1, active compounds read low 1.03 and 0.994 | S. cerevisiae deletion strains, locus YNL153C, strain GIM3, active compounds read low 1 and 0.97 | S. cerevisiae deletion strains, locus YNL175C, strain NOP13, active compounds read low 1.02 | S. cerevisiae deletion strains, locus YNL183C, strain NPR1, active compounds read low 0.96 | S. cerevisiae deletion strains, locus YNL197C, strain WHI3, active compounds read low 1.01 | S. cerevisiae deletion strains, locus YNL209W, strain ssb2, active compounds read low 0.998 | S. cerevisiae deletion strains, locus YNL224C, strain SQS1, active compounds read low 0.987 | S. cerevisiae deletion strains, locus YNL233W, strain BNI4, active compounds read low 1.02 | S. cerevisiae deletion strains, locus YNL248C, strain rpa49, active compounds read low 0.948 | S. cerevisiae deletion strains, locus YNL250W, strain rad50, active compounds read low 1.01 | S. cerevisiae deletion strains, locus YNL271C, strain bni1, active compounds read low 0.986 | S. cerevisiae deletion strains, locus YNL298W, strain CLA4, active compounds read low 0.992 | S. cerevisiae deletion strains, locus YNL307C, strain MCK1, active compounds read low 1.01 | S. cerevisiae deletion strains, locus YNL322C, strain KRE1 (second series), active compounds read low 1.01 | S. cerevisiae deletion strains, locus YNL322C, strain KRE1, active compounds read low 1.02 | S. cerevisiae deletion strains, locus YNR049C, strain mso1, active compounds read low 0.998 | S. cerevisiae deletion strains, locus YNR052C, strain pop2, active compounds read low 0.997 | S. cerevisiae deletion strains, locus YOL006C, strain TOP1, active compounds read low 0.984 | S. cerevisiae deletion strains, locus YOL012C, strain htz1 1.06 | S. cerevisiae deletion strains, locus YOL147C, strain pex11, active compounds read low 0.998 | S. cerevisiae deletion strains, locus YOR001W, strain rrp6, active compounds read low 1.02 | S. cerevisiae deletion strains, locus YOR061W, strain CKA2, active compounds read low 1.01 | S. cerevisiae deletion strains, locus YOR069W, strain VPS5, active compounds read low 1.02 | S. cerevisiae deletion strains, locus YOR070C, strain gyp1, active compounds read low 0.992 | S. cerevisiae deletion strains, locus YOR080W, strain dia2, active compounds read low 1.01 | S. cerevisiae deletion strains, locus YOR083W, strain WHI5 (second series), active compounds read low 0.992 | S. cerevisiae deletion strains, locus YOR083W, strain WHI5, active compounds read low 0.99 | S. cerevisiae deletion strains, locus YOR106W, strain vam3, active compounds read low 1.03 | S. cerevisiae deletion strains, locus YOR136W, strain idh2, active compounds read low 0.997 | S. cerevisiae deletion strains, locus YOR144C, strain elg1, active compounds read low 1 | S. cerevisiae deletion strains, locus YOR184W, strain ser1, active compounds read low 1 | S. cerevisiae deletion strains, locus YOR231W, strain MKK1, active compounds read low 1 | S. cerevisiae deletion strains, locus YOR265W, strain rbl2, active compounds read low 1 | S. cerevisiae deletion strains, locus YOR270C, strain vph1, active compounds read low 1 | S. cerevisiae deletion strains, locus YOR290C, strain snf2, active compounds read low 0.975 | S. cerevisiae deletion strains, locus YOR316C, strain cot1, active compounds read low 0.997 | S. cerevisiae deletion strains, locus YPL051W, strain arl3, active compounds read low 1.01 | S. cerevisiae deletion strains, locus YPL055C, strain LGE1, active compounds read low 1.04 | S. cerevisiae deletion strains, locus YPL078C, strain atp4, active compounds read low 1.03 | S. cerevisiae deletion strains, locus YPL106C, strain sse1, active compounds read low 0.996 | S. cerevisiae deletion strains, locus YPL240C, strain hsp82, active compounds read low 0.991 | S. cerevisiae deletion strains, locus YPL241C, strain CIN2, active compounds read low 1.01 and 1 | S. cerevisiae deletion strains, locus YPL256C, strain CLN2, active compounds read low 0.949 | S. cerevisiae deletion strains, locus YPR119W, strain clb2, active compounds read low 0.995 | S. cerevisiae deletion strains, locus YPR141C, strain kar3, active compounds read low 1.01 | S. cerevisiae deletion strains, locus YPR163C, strain tif3, active compounds read low 1 | S. cerevisiae deletion strains, locus YPR167C, strain met16, active compounds read low 0.997 | S. cerevisiae deletion strains, strain wtn01, active compounds read low 0.994 | S. cerevisiae strains, strain wild type, active compounds read low 1.01
